For some of these results: Results with a measured potency or affinity are listed apart.

Holding throughout (design): scale not given: direction of the effect not stated beside the values
The target in experiment [1] is Protein translocase subunit SecA (Escherichia coli (strain K12)) (UniProt P10408). Put plainly: Assay to Identify E. coli SecA ATPase Inhibitors. The following applies: 30 µM. In kind it is functional.
In experiment [2] the target is T1, Ubiquitin-activating enzyme e1, putative (Leishmania donovani (strain BPK282A1)) (UniProt E9BSI1).
T1 sequence (whole entry): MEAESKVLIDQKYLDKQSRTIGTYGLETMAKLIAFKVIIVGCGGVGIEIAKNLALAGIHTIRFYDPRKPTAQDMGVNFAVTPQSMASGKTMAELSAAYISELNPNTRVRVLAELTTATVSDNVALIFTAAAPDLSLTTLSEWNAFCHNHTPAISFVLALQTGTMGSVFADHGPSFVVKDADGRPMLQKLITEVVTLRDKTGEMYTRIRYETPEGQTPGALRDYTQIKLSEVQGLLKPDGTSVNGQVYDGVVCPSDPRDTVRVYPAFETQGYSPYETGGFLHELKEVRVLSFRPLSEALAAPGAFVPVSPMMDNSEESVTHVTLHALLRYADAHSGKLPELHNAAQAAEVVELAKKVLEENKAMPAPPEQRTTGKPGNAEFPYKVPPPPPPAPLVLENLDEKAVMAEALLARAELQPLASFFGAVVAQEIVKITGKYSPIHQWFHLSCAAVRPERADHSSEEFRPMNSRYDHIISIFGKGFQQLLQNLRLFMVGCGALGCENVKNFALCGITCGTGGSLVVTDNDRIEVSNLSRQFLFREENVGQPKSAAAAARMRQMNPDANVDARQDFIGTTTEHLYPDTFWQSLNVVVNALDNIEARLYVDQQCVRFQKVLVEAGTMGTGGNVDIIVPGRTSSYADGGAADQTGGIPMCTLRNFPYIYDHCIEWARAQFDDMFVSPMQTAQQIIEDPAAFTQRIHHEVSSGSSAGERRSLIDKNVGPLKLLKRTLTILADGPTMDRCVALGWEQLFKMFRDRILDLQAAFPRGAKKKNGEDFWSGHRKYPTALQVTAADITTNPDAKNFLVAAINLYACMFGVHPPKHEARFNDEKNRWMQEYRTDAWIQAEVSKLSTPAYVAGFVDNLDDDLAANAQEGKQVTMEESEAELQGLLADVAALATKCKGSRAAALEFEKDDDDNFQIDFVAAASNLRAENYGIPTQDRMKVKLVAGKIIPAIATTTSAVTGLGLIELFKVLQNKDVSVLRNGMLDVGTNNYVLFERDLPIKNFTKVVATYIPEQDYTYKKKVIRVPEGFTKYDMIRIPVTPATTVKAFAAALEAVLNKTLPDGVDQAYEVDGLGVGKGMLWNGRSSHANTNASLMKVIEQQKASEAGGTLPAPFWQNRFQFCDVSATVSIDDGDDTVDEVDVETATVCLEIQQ
Nature of the experiment: Leishmania donovani Ubiquitin Activating Enzyme (LdE1). In kind it is functional. As to conditions: 30 µM.

The target of experiment [3] is AMP-activated protein kinase, AMPK (Homo sapiens) (UniProt P54646+O43741+P54619+Q9UGJ0+Q9Y478+Q13131+Q9UGI9). Put plainly: AMP-dependent Kinase enzyme assay. An in vitro enzyme assay that detects ADP turnover that is directly proportional to AMPK activity. This uses naive AMPK that is activated during the assay with MK-8722. In kind it is functional. As to conditions: 30 µM.

Experiment [4] addresses Sialic acid-binding Ig-like lectin 9 (Homo sapiens) (UniProt Q9Y336). Nature of the experiment: Hs-Siglec9 ALPHAscreen SOP 20170721. As to conditions: 10 µM. Background: In Alpha technology, singlet oxygen from a donor bead excites a nearby acceptor bead.
The test system of another experiment is Trypanosoma cruzi. Nature of the experiment: Trypanosoma cruzi phosphomannomutase and mannose-1-phosphate guanylyltransferase assay. The format is functional. As to conditions: 10 µM.
For experiment [5], the target named is T2, Arginase-2, mitochondrial (Homo sapiens) (UniProt P78540).
T2 sequence (whole entry): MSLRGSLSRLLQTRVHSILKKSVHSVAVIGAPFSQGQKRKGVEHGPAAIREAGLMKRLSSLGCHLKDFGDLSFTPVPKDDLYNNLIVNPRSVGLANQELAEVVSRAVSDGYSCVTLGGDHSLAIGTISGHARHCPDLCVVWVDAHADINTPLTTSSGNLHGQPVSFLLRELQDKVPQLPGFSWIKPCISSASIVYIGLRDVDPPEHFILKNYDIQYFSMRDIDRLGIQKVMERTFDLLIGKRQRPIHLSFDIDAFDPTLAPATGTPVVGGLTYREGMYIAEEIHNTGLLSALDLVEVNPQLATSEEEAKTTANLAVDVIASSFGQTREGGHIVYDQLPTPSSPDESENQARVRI
Nature of the experiment: in vitro enzyme assay to detect the production of urea directly proportional to the activity of Arginase II. Also: in the data most compounds retested in dose-response had high values. The format is functional. The following applies: 33.3 µM.

Experiment [6] concerns the target T3, Proteasome subunit beta (Trypanosoma cruzi) (UniProt O96673).
T3 sequence (whole entry): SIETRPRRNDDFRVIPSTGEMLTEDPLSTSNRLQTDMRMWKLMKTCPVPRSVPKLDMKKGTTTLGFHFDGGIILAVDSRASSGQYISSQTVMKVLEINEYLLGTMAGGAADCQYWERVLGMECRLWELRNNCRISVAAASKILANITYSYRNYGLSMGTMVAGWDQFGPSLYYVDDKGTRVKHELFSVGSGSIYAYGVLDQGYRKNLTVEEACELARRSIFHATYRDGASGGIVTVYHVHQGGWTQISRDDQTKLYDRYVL
Put plainly: Trypanosoma cruzi proteasome chymotrypsin-like activity (TcProtChymo) assay. Also: in the data most compounds retested in dose-response had high values. The format is functional. The following applies: 9.37 µM.

The species named for the next experiment is Homo sapiens. Put plainly: To identify inhibition of the IFN signalling (Jak-Stat) pathway via expression of an eGFP reporter gene under the control of an IFN-stimulated response element (ISRE) containing MxA promoter. The format is functional. As to conditions: 30 µM. In general terms: A reporter such as luciferase makes a cellular process visible.
Experiment [7] deals with T4, Tyrosyl-tRNA synthetase, putative (Trypanosoma cruzi (strain CL Brener)) (UniProt Q4DSP6).
T4 sequence (whole entry): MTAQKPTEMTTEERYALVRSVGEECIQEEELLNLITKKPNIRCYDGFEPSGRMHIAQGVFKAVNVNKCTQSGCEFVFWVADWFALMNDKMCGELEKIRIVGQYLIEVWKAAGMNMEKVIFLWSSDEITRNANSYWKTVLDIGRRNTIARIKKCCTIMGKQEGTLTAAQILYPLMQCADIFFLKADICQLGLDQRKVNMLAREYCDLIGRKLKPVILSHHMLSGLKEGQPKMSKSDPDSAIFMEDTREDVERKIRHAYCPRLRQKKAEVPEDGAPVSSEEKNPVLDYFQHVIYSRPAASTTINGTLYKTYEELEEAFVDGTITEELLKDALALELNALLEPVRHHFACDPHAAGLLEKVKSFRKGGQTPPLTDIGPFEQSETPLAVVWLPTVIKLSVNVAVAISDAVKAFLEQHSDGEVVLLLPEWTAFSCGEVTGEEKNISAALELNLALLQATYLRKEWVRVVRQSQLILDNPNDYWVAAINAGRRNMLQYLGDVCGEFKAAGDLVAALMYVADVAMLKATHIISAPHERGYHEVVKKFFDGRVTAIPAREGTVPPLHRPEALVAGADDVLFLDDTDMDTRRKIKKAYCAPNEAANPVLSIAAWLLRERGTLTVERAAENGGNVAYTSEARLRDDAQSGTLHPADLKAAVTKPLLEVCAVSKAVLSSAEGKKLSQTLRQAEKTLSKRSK
Put plainly: Trypanosoma cruzi tyrosyl tRNA synthetase (TcYRS) _High Tyrosine SOP. Also: in the data most compounds retested in dose-response had high values. In kind it is functional. As to conditions: 30 µM.

Experiment [8] has as its target T4, Tyrosyl-tRNA synthetase, putative (Trypanosoma cruzi (strain CL Brener)). Nature of the experiment: Trypanosoma cruzi tyrosyl tRNA synthetase (TcYRS) SOP. The format is functional. As to conditions: 30 µM.
Experiment [9] addresses Chromo domain-containing protein 1 (Saccharomyces cerevisiae (strain ATCC 204508 / S288c) (Baker's yeast)) (UniProt P32657). Put plainly: ScCHD-1 Enzyme Inhibition Assay. Also: in the data most compounds retested in dose-response had high values. In kind it is functional. As to conditions: 30 µM.

Chain of Chromo domain-containing protein 1 (Saccharomyces cerevisiae (strain ATCC 204508 / S288c) (Baker's yeast)) (P32657 whole entry, the tested form may be a part): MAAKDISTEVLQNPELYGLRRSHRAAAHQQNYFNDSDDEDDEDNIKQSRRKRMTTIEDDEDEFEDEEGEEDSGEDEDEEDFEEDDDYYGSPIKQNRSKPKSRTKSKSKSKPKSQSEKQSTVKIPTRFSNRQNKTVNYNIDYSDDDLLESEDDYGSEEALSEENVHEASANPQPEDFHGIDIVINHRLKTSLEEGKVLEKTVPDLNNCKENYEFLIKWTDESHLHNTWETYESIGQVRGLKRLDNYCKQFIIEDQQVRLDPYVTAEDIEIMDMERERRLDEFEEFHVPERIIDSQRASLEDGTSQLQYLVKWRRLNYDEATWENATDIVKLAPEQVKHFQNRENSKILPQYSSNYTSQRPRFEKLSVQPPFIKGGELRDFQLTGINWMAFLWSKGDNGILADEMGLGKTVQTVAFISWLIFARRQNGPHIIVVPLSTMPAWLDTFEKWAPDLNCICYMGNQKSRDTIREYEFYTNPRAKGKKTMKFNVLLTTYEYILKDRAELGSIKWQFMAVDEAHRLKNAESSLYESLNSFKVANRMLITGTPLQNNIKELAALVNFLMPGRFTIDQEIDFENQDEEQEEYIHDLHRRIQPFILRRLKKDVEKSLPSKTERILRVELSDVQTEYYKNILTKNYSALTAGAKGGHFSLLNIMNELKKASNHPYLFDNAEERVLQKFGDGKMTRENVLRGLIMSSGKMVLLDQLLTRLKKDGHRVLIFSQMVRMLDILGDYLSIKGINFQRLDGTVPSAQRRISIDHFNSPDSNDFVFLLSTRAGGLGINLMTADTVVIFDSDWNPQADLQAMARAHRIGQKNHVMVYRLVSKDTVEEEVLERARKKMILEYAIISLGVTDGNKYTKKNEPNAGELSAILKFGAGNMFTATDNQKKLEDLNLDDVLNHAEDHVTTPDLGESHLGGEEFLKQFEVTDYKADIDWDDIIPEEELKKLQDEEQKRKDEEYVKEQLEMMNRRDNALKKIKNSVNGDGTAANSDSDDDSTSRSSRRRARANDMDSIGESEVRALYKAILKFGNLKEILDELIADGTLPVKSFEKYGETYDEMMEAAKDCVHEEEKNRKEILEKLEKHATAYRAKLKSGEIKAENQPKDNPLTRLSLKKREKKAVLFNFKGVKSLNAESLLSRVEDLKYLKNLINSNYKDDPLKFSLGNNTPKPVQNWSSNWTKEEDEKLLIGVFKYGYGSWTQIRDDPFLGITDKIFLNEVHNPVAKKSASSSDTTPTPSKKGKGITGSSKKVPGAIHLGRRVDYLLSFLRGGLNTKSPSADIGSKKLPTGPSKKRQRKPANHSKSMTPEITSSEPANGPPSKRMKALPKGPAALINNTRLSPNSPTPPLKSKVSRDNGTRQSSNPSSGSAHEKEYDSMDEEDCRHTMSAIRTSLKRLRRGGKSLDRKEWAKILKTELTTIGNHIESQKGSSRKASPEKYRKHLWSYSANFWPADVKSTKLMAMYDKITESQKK
Chain of Protein translocase subunit SecA (Escherichia coli (strain K12)) (P10408 whole entry): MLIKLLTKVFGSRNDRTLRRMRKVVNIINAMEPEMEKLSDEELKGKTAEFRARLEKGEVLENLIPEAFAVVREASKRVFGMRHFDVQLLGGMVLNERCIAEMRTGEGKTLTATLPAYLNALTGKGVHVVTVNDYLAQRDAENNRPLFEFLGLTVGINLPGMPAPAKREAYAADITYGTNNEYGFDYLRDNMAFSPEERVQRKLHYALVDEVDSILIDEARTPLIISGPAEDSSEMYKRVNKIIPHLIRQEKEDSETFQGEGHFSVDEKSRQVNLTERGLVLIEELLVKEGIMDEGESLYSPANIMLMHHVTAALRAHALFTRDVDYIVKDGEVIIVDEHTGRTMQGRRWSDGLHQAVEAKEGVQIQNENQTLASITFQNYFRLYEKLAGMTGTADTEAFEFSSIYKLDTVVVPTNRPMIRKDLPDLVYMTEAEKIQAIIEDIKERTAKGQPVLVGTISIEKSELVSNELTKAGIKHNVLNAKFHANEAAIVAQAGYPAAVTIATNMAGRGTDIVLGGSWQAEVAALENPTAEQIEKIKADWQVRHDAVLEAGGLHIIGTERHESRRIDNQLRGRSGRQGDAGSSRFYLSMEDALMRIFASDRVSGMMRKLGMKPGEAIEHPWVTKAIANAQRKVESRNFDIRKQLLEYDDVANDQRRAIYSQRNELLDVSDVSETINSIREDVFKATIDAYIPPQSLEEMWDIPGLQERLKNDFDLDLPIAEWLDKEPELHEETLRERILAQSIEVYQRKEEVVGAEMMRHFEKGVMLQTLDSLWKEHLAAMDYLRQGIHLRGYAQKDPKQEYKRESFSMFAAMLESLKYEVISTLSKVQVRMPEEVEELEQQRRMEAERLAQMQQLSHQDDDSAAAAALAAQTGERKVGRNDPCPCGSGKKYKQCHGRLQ
Chain of Sialic acid-binding Ig-like lectin 9 (Homo sapiens) (Q9Y336 whole entry): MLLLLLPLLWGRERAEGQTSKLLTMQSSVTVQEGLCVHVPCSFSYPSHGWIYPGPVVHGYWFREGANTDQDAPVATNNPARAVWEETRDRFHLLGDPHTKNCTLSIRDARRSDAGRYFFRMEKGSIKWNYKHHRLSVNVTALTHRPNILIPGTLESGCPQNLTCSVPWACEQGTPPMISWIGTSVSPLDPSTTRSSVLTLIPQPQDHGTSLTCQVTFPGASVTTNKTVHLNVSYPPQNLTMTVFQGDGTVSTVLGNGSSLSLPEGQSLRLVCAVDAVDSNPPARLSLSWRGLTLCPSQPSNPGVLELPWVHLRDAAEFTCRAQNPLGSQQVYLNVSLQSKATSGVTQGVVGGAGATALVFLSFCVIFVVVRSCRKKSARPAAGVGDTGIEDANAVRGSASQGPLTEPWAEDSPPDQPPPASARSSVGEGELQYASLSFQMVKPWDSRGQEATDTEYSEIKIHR

`O=C(C1CC1)N1CCN(Cc2coc(-c3ccc(Cl)cc3)n2)CC1`: the Percent Effect is -5.03% in experiment [1]; -7.79% in experiment [2]; 1.6% in experiment [3]; 13.9% in experiment [4]; 8.8% in the experiment with Trypanosoma cruzi; -1.42% in experiment [5]. Further, the Percent Effect in experiment [6] is -3.38%; in the experiment listed under Homo sapiens, 43%; in [7] it was 3.88%; in experiment [8] it was 0%; in [9], -5.59%.

On to `COC(=O)C1CCN(c2cncc(-n3nc(C)cc3C)n2)CC1`, for which the Percent Effect in experiment [1] was -4%; in [2], 0%; in [3] it was 4.1%; in experiment [4] it was 5.66%; in the experiment on Trypanosoma cruzi, -7.03%; in experiment [5] it was 4.17%. Moreover, the Percent Effect is 15.6% in experiment [6]; 12.6% in the experiment filed under Homo sapiens; 3.96% in experiment [7]; 3.66% in experiment [8]; -8.43% in experiment [9].

As for `COc1ccc(NC(=O)Cn2nc(C)c(C)cc2=O)cc1OC`, the Percent Effect in experiment [1] was -0.134%; in experiment [2] it was 0%; in [3], -0.466%; in [4] it was 23.4%; in the experiment on Trypanosoma cruzi, 5.79%; in [5], 20.5%. Further, the Percent Effect in experiment [6] is 8.97%; in the experiment listed under Homo sapiens it was 2.79%; in experiment [7] it was 0.529%; in [8], 9.76%; in experiment [9] it was -7.49%.

Turning to `CCS(=O)(=O)N1CCCc2ccc(NC(=O)Cc3ccc(F)cc3)cc21`, the Percent Effect in [1] is 0.369%; in [2], 7.79%; in experiment [3], -1.04%; in experiment [4] it was -9.41%; in the experiment with Trypanosoma cruzi, -5.82%; in [5], 0.645%. Further, the Percent Effect in experiment [6] is 8.53%; in the experiment listed under Homo sapiens it was 65.4%; in [7], -5.29%; in [8], -6.41%; in experiment [9], -13.3%.

For `Cc1nc(C)n(CC2CCCN2Cc2nc(C3CC3)no2)n1` (stereo not drawn), the Percent Effect in [1] is -1.33%; in experiment [2], 2.63%; in experiment [3] it was -3.31%; in experiment [4], -2.5%; in the experiment with Trypanosoma cruzi it was 4.32%; in experiment [5], -3.83%. Also, the Percent Effect in [6] was 1.34%; in the experiment filed under Homo sapiens, -15.7%; in [7], 2.45%; in [8] it was 4.88%; in [9], -4.84%.

On to `CCc1[nH]ncc1C(=O)N1CCCN(Cc2cnn(C(C)C)c2)CC1`, for which the Percent Effect in [1] is -1.61%; in experiment [2], 29.7%; in experiment [3], -18.5%; in experiment [4], -5.54%; in the experiment on Trypanosoma cruzi, 4.62%; in experiment [5], -18%. Besides, the Percent Effect in experiment [6] was 18.7%; in the experiment listed under Homo sapiens, 24.4%; in experiment [7], 3.45%; in experiment [8] it was 13.6%; in experiment [9], -9.88%.

Consider `Cc1nc(C)n(CC2CCCN(c3ncnc4c3CCC4)C2)n1` (stereo not drawn), for which the Percent Effect was -4.39% in experiment [1]; 0% in experiment [2]; 0.226% in [3]; -3.72% in experiment [4]; -4.25% in the experiment with Trypanosoma cruzi; -2.81% in experiment [5]. In addition, the Percent Effect is -2.88% in experiment [6]; 64.3% in the experiment listed under Homo sapiens; -2.46% in experiment [7]; -8.64% in experiment [8]; 4.82% in experiment [9].

On to `O=C1CC(c2ccccc2)c2c(n3ccsc3nc2=O)N1` (stereo not drawn), for which the Percent Effect was -4.74% in experiment [1]; 17.3% in [2]; -7.29% in experiment [3]; 1.39% in [4]; 2.16% in the experiment with Trypanosoma cruzi; -6.87% in [5]. Moreover, the Percent Effect in [6] is 13.3%; in the experiment listed under Homo sapiens, 5.81%; in experiment [7], 5.29%; in experiment [8], 15.4%; in experiment [9], -7.95%.

The values above are taken from ChEMBL document CHEMBL3988442, “University of Dundee, Small-Polar-MMV Screening Library” (2021).
